Results reported in PubChem BioAssay (NCI).
Where “and” joins values, the source holds several entries; their conditions need not be identical. Identical values can stand only once. About 79,000 compounds went through this panel and 15% of them were active in at least one assay; those are over-represented in the sample as a whole. Some compounds were tested as several samples or in several runs, with calls that do not always agree. Calls of active or inactive are those of the source. Rule as the data show it: active = growth inhibition above about 70%; inactive = the rest.

Columns and labels:
[1] = NCI Yeast Anticancer Drug Screen. Data for the rad50 strain (AID 155);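 also: 0% = growth of vehicle-only cultures of the same strain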; settings: S. cerevisiae rad50 strain growth inhibition; at 50.0 µM; stronger effect = higher value
Summary of the method: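 Readout: growth inhibition relative to vehicle-treated cultures. Compound exposure was carried out in a genetically defined yeast strain deficient in DNA damage repair.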

[2] = NCI Yeast Anticancer Drug Screen. Data for the mec2-1 strain (AID 157); settings: S. cerevisiae mec2-1 strain, at 50.0 µM, stronger effect = higher value
Summary of the method: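 Cells of the genetically defined mec2-1 yeast strain are incubated with test compound. Inhibition of growth is calculated against vehicle-treated controls.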

[3] = NCI Yeast Anticancer Drug Screen. Data for the sgs1 mgt1 strain (AID 161);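 also: 0% = growth of cultures given vehicle only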; settings: S. cerevisiae sgs1 mgt1 strain, at 50.0 µM, stronger effect = higher value
Summary of the method: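 Mutant yeast exposed to compound; growth scored against vehicle-only wells.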

[4] = NCI Yeast Anticancer Drug Screen. Data for the cln2 rad14 strain (AID 165);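 also: 0% = growth equal to vehicle treated cultures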; settings: S. cerevisiae cln2 rad14 strain, at 50.0 µM, stronger effect = higher value
Summary of the method: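 The screen exposed genetically defined yeast (cln2 rad14) to test compounds and scored growth inhibition relative to vehicle-treated controls.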

[5] = NCI Yeast Anticancer Drug Screen. Data for the bub3 strain (AID 167); settings: S. cerevisiae bub3 mutant strain, at 50.0 µM, stronger effect = higher value
Summary of the method: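 Readout: yeast growth inhibition, expressed relative to vehicle-only wells. The test organism is a mutant strain from a panel with lesions in DNA repair or checkpoint genes.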

[6] = NCI Yeast Anticancer Drug Screen. Data for the mlh1 rad18 strain (AID 175); settings: S. cerevisiae mlh1 rad18 strain growth inhibition; at 50.0 µM; stronger effect = higher value
Summary of the method: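 Compound-treated yeast growth, normalised to vehicle controls. Strain bears defined DNA repair mutations.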

SMILES	growth inhibition [1]	growth inhibition [2]	growth inhibition [3]	growth inhibition [4]	growth inhibition [5]	growth inhibition [6]
O=[N+]([O-])c1cccc(/C=C/c2ccc(S(=O)(=O)F)cc2)c1	97.5% (active)	93.8% (active)	96.8% (active)	93.8% (active)	97.2% (active)	97.3% (active)
C[N+](C)(C)CC1CCCCCCCCCCC1=O (configuration not stated)	-4.85% (inactive)	-10.4% (inactive)	-25.2% (inactive)	7.75% (inactive)	-16.4% (inactive)	-9.75% (inactive)
C[C@H](N)[C@H](O)c1ccccc1	7.45% (inactive) and 0.25% (inactive)	-14.4% (inactive) and 4.7% (inactive)	-7.4% (inactive) and -7.8% (inactive)	-8.35% (inactive) and -18.5% (inactive)	-4.3% (inactive) and 0.95% (inactive)	-7.3% (inactive) and -1.15% (inactive)
[Se]=[Nb]=[Se]	-5.8% (inactive)	-6.55% (inactive)	-18.3% (inactive)	-5.1% (inactive)	-27.1% (inactive)	-28.5% (inactive)
c1ccc2c(c1)-c1ccccc1C1NC21 (configuration not stated)	21.3% (inactive) and 69% (inactive)	2.3% (inactive) and 47.4% (inactive)	21.9% (inactive) and 48.2% (inactive)	10.7% (inactive) and 56.1% (inactive)	20.5% (inactive) and 98.5% (active)	-50.5% (inactive) and 51.2% (inactive)
O=CNc1ccc(Cl)cc1C(=O)c1ccccc1	9.8% (inactive)	-0.35% (inactive)	15.2% (inactive)	28.8% (inactive)	21.6% (inactive)	4.4% (inactive)
C=C[CH2][Sn]([CH2]C=C)([c]1ccccc1)[c]1ccccc1	47.6% (inactive)	18.6% (inactive)	28.8% (inactive)	6.7% (inactive)	-7.55% (inactive)	16.4% (inactive)
Cc1cccc(C(=O)[O][Pb]([CH3])([CH3])[CH3])c1	16.1% (inactive)	-53.7% (inactive)	21% (inactive)	-20% (inactive)	-9.65% (inactive)	36.2% (inactive)
NC(Cc1cccc(F)c1)c1nn[nH]n1 (configuration not stated)	-7.6% (inactive)	2.35% (inactive)	-0.1% (inactive)	-22.8% (inactive)	1.65% (inactive)	-0.7% (inactive)
Oc1c(Cl)cc(Cl)cc1C1N(Cc2ccc(N(CCCl)CCCl)cc2)CCCN1Cc1ccc(N(CCCl)CCCl)cc1	8.75% (inactive)	17.2% (inactive)	23.4% (inactive)	-3.25% (inactive)	3.7% (inactive)	41.5% (inactive)
O=[N+]([O-])c1ccc(Cl)c(Cl)c1	20.9% (inactive)	-4.6% (inactive)	-8.5% (inactive)	-37.5% (inactive)	-5% (inactive)	26.1% (inactive)
COC1=CC(=O)OC(CCc2ccccc2)C1 (configuration not stated)	-2.7% (inactive)	-5.9% (inactive)	-1.9% (inactive)	-14.2% (inactive)	-9.35% (inactive)	-4.85% (inactive)
CC(=O)NC(Cc1ccc(N(CCCl)CCCl)cc1)C(=O)NC(CC(C)C)C(=O)O (configuration not stated)	2.85% (inactive)	22.6% (inactive)	-4.15% (inactive)	5.75% (inactive)	2.7% (inactive)	21.7% (inactive)
CSc1sc2ccccc2[s+]1	-10.8% (inactive)	-5.4% (inactive)	-0.35% (inactive)	10.6% (inactive)	9.55% (inactive)	3.35% (inactive)
NC(=O)c1ccc([As](=O)(O)O)cc1[N+](=O)[O-]	-2% (inactive)	3.85% (inactive)	5.05% (inactive)	-47.8% (inactive)	-6.9% (inactive)	-10.6% (inactive)
CCCCCCCCCCBr	30.4% (inactive)	17.2% (inactive)	-12.4% (inactive)	25.1% (inactive)	17.1% (inactive)	-37.6% (inactive)
O=C(O)CC(=O)O.[Co+2].[NH-]CC(=O)O.[NH-]CC(=O)O	15.4% (inactive)	-6.65% (inactive)	10.2% (inactive)	0.8% (inactive)	-0.9% (inactive)	-15.9% (inactive)
CN(C)P(=O)(N(C)C)N1CCCCCC1	-8.2% (inactive)	-21.6% (inactive)	0% (inactive)	-18.4% (inactive)	3.4% (inactive)	-10.6% (inactive)
O=C(O)c1ccc(Cl)c(Cl)c1.[Ni]	-19.1% (inactive)	-16.4% (inactive)	-4.35% (inactive)	-11.9% (inactive)	-23.4% (inactive)	-19.7% (inactive)
COc1ccc([Se]c2ccc(OC)cc2)cc1	0% (inactive)	-15.5% (inactive)	-7.15% (inactive)	-13.6% (inactive)	21.4% (inactive)	-4.55% (inactive)
[CH3][Sn]([CH3])([CH3])[S]C(=S)N1CCOCC1	98.7% (active)	90% (active)	98.2% (active)	94.2% (active)	98.5% (active)	98.5% (active)

SMILES	growth inhibition [1]	growth inhibition [2]	growth inhibition [3]	growth inhibition [4]	growth inhibition [5]	growth inhibition [6]
CC(=O)OC1(C(C)=O)CC2(c3ccccc3)OC1(c1ccccc1)c1ccccc12 (configuration not stated)	-0.55% (inactive)	12.1% (inactive)	9% (inactive)	10.2% (inactive)	-3.9% (inactive)	7.25% (inactive)
CN(C)P(=O)(N(C)C)N(C)C	23.2% (inactive)	6.4% (inactive)	-7.05% (inactive)	-16.9% (inactive)	23.6% (inactive)	25.1% (inactive)
CC(C)(O)C1=CC23CC(C)(C(=O)O)C4CCCCC4(C)C2CC1OO3 (configuration not stated)	21.4% (inactive)	-7.3% (inactive)	32% (inactive)	11.4% (inactive)	-10.3% (inactive)	25.4% (inactive)
C(=NC1CCCCC1)c1c[nH]c2ccccc12	-24.9% (inactive)	-39.6% (inactive)	-5.05% (inactive)	4.7% (inactive)	-27.5% (inactive)	-17.8% (inactive)
CC(N)Cc1ccc(Cl)cc1 (configuration not stated)	14.5% (inactive)	-0.3% (inactive)	1.9% (inactive)	-15.6% (inactive)	-14.9% (inactive)	3.6% (inactive)
CCCCN(CCCC)CC(O)c1ccc(Br)cc1 (configuration not stated)	33.5% (inactive)	15.4% (inactive)	54% (inactive)	16.7% (inactive)	28.9% (inactive)	44.1% (inactive)
O=C(OC1CN2CCC1CC2)N(c1ccccc1)c1ccccc1 (configuration not stated)	2.35% (inactive)	0.25% (inactive)	-4.1% (inactive)	-4.75% (inactive)	3.5% (inactive)	13.3% (inactive)
O=C1C(C(Nc2ccccc2)c2ccccc2)=C([O-])c2ccccc21.O=C1C(C(Nc2ccccc2)c2ccccc2)=C([O-])c2ccccc21.[Cu+2] (configuration not stated)	-12% (inactive)	-1.5% (inactive)	-10.2% (inactive)	10.5% (inactive)	4.75% (inactive)	-0.65% (inactive)
COc1cc(CC(N)Cc2c[nH]c3ccccc23)cc(OC)c1OC (configuration not stated)	-5.2% (inactive)	-5.8% (inactive)	-4.85% (inactive)	24.6% (inactive)	-25.3% (inactive)	-3.35% (inactive)
CN1C(=O)N(C)P1(Cl)(Cl)Cl	18.6% (inactive)	-6.15% (inactive)	3.15% (inactive)	-36.6% (inactive)	0.2% (inactive)	-14.9% (inactive)
O=C(O)CN1C(=O)CN=C(c2ccccn2)c2cc(Cl)ccc21	-5.45% (inactive)	-8.6% (inactive)	-23.8% (inactive)	-50.6% (inactive)	-15.3% (inactive)	-17% (inactive)
CS[P+]1(C)C=C(N2CCOCC2)CC1 (configuration not stated)	37.4% (inactive)	15.2% (inactive)	0.6% (inactive)	-8% (inactive)	8.8% (inactive)	10.3% (inactive)
Cc1[nH]c2cc([N+](=O)[O-])ccc2c1[N+](=O)[O-]	44.6% (inactive) and 36.9% (inactive)	32.2% (inactive) and 25.4% (inactive)	26% (inactive) and 38.3% (inactive)	24.9% (inactive) and 9.1% (inactive)	-4.65% (inactive) and -4.55% (inactive)	59% (inactive) and 41.8% (inactive)
O=C(Cc1ccccc1)OCCBr	-8.95% (inactive)	4.65% (inactive)	0.95% (inactive)	15.1% (inactive)	-16.2% (inactive)	-2.05% (inactive)
CC(=O)[O-].N.N.N.N.[Co+3].[O-][Cl+3]([O-])([O-])[O-].[OH3+]	-2.35% (inactive)	7.3% (inactive)	-1.45% (inactive)	16.1% (inactive)	21.9% (inactive)	2.7% (inactive)
COc1ccc(-c2nc(-c3ccc(N=Cc4ccc(N(CCCl)CCCl)cc4)cc3)cs2)cc1	58% (inactive)	11.4% (inactive)	57% (inactive)	27.1% (inactive)	11.5% (inactive)	42.6% (inactive)
COc1cc(CC(C)N)ccc1O (configuration not stated)	7.9% (inactive)	-9.4% (inactive)	-14.2% (inactive)	-46.4% (inactive)	21.6% (inactive)	-18.4% (inactive)
CCC[CH2][Sn]([CH2]C)([CH2]C)[CH2]C	40.4% (inactive)	17.8% (inactive)	35.7% (inactive)	15.8% (inactive)	20.9% (inactive)	31.3% (inactive)
COP(=O)(OC)/C(=C/c1c[nH]c2ccccc12)C(=O)O	-12.7% (inactive)	-71.6% (inactive)	-55.9% (inactive)	-34.9% (inactive)	-20.7% (inactive)	-32.2% (inactive)
C=CCN(CC=C)C(Cc1ccccc1)c1ccccc1 (configuration not stated)	2.95% (inactive)	-7.75% (inactive)	-5.85% (inactive)	-5.6% (inactive)	11.3% (inactive)	-5.95% (inactive)
O=C1c2c(ccc3ccccc23)CN2CCCCC12 (configuration not stated)	42.2% (inactive)	19.6% (inactive)	61.9% (inactive)	14% (inactive)	40.4% (inactive)	45.2% (inactive)
